Test results reported in the supplement of paper PMC10849652.
Targets with a hit are over-represented here; the source holds about 7,900 in all. About 0.6% of all pairs of compound and target were hits. Unmarked numbers belong to inactive results.

How the values were obtained:
Assay in all cases: log2 fold change, soluble protein after heating vs DMSO (PISA); higher = thermal stabilisation; K562 cells, 10 uM, 30 min; active = over 0.2 and 3.5 SD of the protein, either way, in both replicates (recomputed)
[1] = compound: CNC(=O)c1ccc(Nc2ncc(C(F)(F)F)c(NCc3nccnc3N(C)S(C)(=O)=O)n2)cc1 [defactinib]
Summary of the method: (§1)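 Thermal stability values are relative to control samples and come from duplicates. They are expressed as log2 fold changes. For measurement, K562 cells (2×10^6 cells/mL) received 10 μM compound for 30 min, and aliquots were heated for 3 min over 48°C-58°C, pooled, and extracted at 4°C in PBS with 0.5% NP-40. Soluble protein, the supernatant after 21,000xg for 90 min, was quantified by TMTpro 16plex LC-MS/MS with equalised channel sums.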

[2] = compound: CNCc1ccc(-c2[nH]c3cc(F)cc4c3c2CCNC4=O)cc1 [rucaparib]
Summary of the method: as §1

[3] = compound: COC(=O)N[C@@H](C)CNc1nccc(-c2cn(C(C)C)nc2-c2cc(Cl)cc(NS(C)(=O)=O)c2F)n1 [encorafenib]
Summary of the method: as §1

[4] = compound: COC(=O)[C@H](CCSC)NC(=O)C1=C(C=C(C=C1)NC[C@H](CS)N)C2=CC=CC=C2
Summary of the method: as §1

[5] = compound: CN1CCN(CCOc2cc(OC3CCOCC3)c3c(Nc4c(Cl)ccc5c4OCO5)ncnc3c2)CC1 [saracatinib]
Summary of the method: as §1

[6] = compound: CNc1nc(-c2ccc3c(N)n[nH]c3c2)cc(N2C[C@@H](C(=O)NC3CCCCC3)CC[C@H]2C)n1
Summary of the method: as §1

[7] = compound: CN1CC[C@H](c2c(O)cc(O)c3c(=O)cc(-c4ccccc4Cl)oc23)[C@H](O)C1 [alvocidib]
Summary of the method: as §1

[8] = compound: CN1CCc2c(c3ccccc3n2Cc2ccc(C(=O)NO)cc2)C1 [Tubastatin A]
Summary of the method: as §1

[9] = compound: CNC(=O)C1=CC=CC=C1NC2=NC(=NC=C2Cl)NC3=C(C=C(C=C3)N4CCOCC4)OC
Summary of the method: as §1

[10] = compound: CN1CCN(c2nc(C3=C(c4c[nH]c5ccccc45)C(=O)NC3=O)c3ccccc3n2)CC1 [sotrastaurin]
Summary of the method: as §1

## KIF1B isoform 3 (UniProt O60333)
[1]
  log2 fold change: 0.127
[2]
  log2 fold change: -0.046
[3]
  log2 fold change: -0.222
[4]
  log2 fold change: 0.17

## LIN52 (UniProt Q52LA3)
[5]
  log2 fold change: 0.038
[6]
  log2 fold change: -0.059

## ING5 (UniProt Q8WYH8)
UniProt Q8WYH8, sequence (Q8WYH8 whole entry, looked up): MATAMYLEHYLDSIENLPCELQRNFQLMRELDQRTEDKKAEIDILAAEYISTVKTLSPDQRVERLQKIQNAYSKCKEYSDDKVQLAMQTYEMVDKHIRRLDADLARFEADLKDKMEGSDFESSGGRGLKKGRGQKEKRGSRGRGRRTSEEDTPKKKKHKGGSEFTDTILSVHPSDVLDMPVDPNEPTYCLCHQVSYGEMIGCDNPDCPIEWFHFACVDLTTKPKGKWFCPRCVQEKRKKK
[7]
  log2 fold change: 0.034
[8]
  log2 fold change: 0.192
[9]
  log2 fold change: -0.147
[2]
  log2 fold change: 0.129
[3]
  log2 fold change: -0.078

## MAPRE3 isoform 2 (UniProt Q9UPY8)
[7]
  log2 fold change: -0.075
[8]
  log2 fold change: 0.13

## MAPK11 (UniProt Q15759)
[8]
  log2 fold change: 0.208
[9]
  log2 fold change: 0.615

## MGRN1 isoform 2 (UniProt O60291)
[7]
  log2 fold change: 0.036
[8]
  log2 fold change: 0.197
[9]
  log2 fold change: -0.054

## IGFBP6 (UniProt P24592)
[5]
  log2 fold change: 0.011
[7]
  log2 fold change: 0.136
[1]
  log2 fold change: 0.144
[6]
  log2 fold change: -0.094
[4]
  log2 fold change: 0.055

## KIF13A isoform 4 (UniProt Q9H1H9)
[10]
  log2 fold change: -0.027
[7]
  log2 fold change: -0.091

## LYN isoform 2 (UniProt P07948)
UniProt P07948, sequence (P07948 whole entry, looked up): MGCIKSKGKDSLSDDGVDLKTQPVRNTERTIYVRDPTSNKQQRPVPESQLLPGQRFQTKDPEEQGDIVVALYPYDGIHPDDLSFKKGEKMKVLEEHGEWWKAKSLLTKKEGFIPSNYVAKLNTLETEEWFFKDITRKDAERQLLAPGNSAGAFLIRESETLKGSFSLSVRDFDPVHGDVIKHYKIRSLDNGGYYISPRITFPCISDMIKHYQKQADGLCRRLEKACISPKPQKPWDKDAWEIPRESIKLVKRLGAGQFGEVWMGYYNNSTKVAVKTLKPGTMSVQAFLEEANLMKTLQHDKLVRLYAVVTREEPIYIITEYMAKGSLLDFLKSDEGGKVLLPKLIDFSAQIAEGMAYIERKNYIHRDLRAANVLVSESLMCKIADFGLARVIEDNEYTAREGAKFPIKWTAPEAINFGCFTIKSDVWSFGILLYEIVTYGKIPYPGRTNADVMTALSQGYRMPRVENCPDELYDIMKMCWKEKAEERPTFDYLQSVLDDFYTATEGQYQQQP
[10]
  log2 fold change: 0.034
[7]
  log2 fold change: 0.015
[9]
  log2 fold change: 0.043
[1]
  log2 fold change: -0.035
[4]
  log2 fold change: -0.004

## LEPROT (UniProt O15243)
[5]
  log2 fold change: -0.261
[7]
  log2 fold change: 0.071
[8]
  log2 fold change: -0.133
[9]
  log2 fold change: 0.087
[2]
  log2 fold change: 0.028
[6]
  log2 fold change: -0.25
[3]
  log2 fold change: -0.077

## MAP4K2 (UniProt Q12851)
UniProt Q12851, sequence (Q12851 whole entry, looked up): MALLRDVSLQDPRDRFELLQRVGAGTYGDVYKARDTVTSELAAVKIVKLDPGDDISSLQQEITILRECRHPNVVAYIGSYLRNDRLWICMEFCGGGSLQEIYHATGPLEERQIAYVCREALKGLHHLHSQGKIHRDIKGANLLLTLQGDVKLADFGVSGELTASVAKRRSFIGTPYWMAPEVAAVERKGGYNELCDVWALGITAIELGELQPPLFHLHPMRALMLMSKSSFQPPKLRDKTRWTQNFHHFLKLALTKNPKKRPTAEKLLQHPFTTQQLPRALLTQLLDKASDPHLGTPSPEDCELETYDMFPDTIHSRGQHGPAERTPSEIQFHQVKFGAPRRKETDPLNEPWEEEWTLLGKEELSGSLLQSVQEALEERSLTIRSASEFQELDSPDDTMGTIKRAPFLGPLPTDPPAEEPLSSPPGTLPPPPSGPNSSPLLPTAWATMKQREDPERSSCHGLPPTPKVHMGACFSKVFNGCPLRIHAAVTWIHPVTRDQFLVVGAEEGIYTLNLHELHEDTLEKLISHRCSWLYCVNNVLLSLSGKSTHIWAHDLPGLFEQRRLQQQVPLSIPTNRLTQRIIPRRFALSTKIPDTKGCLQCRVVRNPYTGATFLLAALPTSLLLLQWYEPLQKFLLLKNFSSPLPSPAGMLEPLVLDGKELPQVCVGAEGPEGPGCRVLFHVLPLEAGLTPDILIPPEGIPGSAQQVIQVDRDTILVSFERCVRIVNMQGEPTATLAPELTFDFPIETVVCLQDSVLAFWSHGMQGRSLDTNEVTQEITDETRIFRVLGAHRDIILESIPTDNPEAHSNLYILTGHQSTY
[10]
  log2 fold change: -0.184
[7]
  log2 fold change: -0.076
[8]
  log2 fold change: 0.076
[2]
  log2 fold change: -0.003
[3]
  log2 fold change: 0.066

## MED29 (UniProt Q9NX70)
[5]
  log2 fold change: -0.033
[9]
  log2 fold change: 0.004
[6]
  log2 fold change: 0.001

## MARCHF3 (UniProt Q86UD3)
[10]
  log2 fold change: -0.055
[2]
  log2 fold change: 0
[3]
  log2 fold change: 0.097

## LRRFIP1 isoform 4 (UniProt Q32MZ4)
[5]
  log2 fold change: 0.008
[7]
  log2 fold change: 0.481
[9]
  log2 fold change: -0.111
[6]
  log2 fold change: -0.089

## MAP3K20 isoform 2 (UniProt Q9NYL2)
[10]
  log2 fold change: 0.059
[8]
  log2 fold change: 0.093
[9]
  log2 fold change: -0.024

## MAP4K5 (UniProt Q9Y4K4)
[7]
  log2 fold change: 0.072
[8]
  log2 fold change: 0.113
[9]
  log2 fold change: -0.02
[1]
  log2 fold change: -0.02
[2]
  log2 fold change: -0.08
[3]
  log2 fold change: 0.082
[4]
  log2 fold change: -0.041

## MFSD1 isoform 6 (UniProt Q9H3U5)
UniProt Q9H3U5, sequence (Q9H3U5 whole entry, looked up): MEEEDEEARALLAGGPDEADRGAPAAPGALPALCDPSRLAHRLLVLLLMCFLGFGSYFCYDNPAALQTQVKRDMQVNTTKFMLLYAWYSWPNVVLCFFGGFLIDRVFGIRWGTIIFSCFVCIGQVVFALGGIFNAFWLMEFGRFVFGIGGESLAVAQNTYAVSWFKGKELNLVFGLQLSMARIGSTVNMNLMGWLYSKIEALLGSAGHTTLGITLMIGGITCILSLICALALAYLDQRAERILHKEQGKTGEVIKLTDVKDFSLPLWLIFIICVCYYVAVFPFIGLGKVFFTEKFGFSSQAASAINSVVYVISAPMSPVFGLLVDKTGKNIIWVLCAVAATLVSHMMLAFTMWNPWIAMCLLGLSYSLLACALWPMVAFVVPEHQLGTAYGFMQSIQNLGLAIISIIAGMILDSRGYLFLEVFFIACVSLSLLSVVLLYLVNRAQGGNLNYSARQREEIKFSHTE
[10]
  log2 fold change: -0.041
[7]
  log2 fold change: 0.022
[8]
  log2 fold change: -0.039
[9]
  log2 fold change: 0.066
[1]
  log2 fold change: 0.046
[2]
  log2 fold change: -0.014
[3]
  log2 fold change: -0.028
[4]
  log2 fold change: -0.004

## MAPK12 (UniProt P53778)
UniProt P53778, sequence (P53778 whole entry, looked up): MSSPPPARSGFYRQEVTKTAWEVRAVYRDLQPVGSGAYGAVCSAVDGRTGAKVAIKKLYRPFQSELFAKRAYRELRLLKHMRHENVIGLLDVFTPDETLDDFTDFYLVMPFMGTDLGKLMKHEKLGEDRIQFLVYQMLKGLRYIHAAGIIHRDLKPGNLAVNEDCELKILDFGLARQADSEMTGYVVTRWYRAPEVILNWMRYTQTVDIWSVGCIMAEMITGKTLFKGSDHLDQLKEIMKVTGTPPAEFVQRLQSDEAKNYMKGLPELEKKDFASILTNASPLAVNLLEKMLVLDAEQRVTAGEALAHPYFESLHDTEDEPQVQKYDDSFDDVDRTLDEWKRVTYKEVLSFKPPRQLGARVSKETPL
[5]
  log2 fold change: 0.119
[8]
  log2 fold change: -0.037
[9]
  log2 fold change: 0.112
[1]
  log2 fold change: -0.06
[2]
  log2 fold change: 0.101
[6]
  log2 fold change: -0.074
[3]
  log2 fold change: 0.017
[4]
  log2 fold change: 0.059

## IKZF1 isoform 2 (UniProt Q13422)
[10]
  log2 fold change: 0.049
[7]
  log2 fold change: -0.101
[8]
  log2 fold change: -0.123
[9]
  log2 fold change: 0.05
[1]
  log2 fold change: -0.106
[4]
  log2 fold change: -0.02

## LOX (UniProt P28300)
[9]
  log2 fold change: -0.303

## ILF3 (UniProt Q12906)
UniProt Q12906, sequence (Q12906 whole entry, looked up): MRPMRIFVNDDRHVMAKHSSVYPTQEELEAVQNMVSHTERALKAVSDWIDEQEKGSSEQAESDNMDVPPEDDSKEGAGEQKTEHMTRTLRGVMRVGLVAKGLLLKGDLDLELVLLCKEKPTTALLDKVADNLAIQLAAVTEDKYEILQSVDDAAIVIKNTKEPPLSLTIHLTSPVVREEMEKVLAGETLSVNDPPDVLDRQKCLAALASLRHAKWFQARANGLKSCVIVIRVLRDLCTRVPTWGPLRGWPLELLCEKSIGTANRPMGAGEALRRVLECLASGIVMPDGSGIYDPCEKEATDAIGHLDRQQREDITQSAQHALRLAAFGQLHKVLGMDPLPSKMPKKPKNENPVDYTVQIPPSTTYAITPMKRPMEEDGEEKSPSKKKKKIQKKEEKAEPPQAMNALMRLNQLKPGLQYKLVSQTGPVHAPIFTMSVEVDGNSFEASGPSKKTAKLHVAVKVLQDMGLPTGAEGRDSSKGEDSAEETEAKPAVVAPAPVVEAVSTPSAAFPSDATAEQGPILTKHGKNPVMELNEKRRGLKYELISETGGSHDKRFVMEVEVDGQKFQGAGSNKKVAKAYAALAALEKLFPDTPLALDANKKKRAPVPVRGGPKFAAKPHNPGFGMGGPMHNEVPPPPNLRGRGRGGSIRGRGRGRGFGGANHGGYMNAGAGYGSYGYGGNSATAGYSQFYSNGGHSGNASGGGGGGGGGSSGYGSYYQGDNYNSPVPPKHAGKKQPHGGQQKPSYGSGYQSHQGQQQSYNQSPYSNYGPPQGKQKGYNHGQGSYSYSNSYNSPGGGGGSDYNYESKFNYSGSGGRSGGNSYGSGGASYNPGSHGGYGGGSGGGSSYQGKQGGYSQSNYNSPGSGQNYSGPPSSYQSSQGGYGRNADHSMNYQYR
[10]
  log2 fold change: 0.009
[2]
  log2 fold change: 0.384
[3]
  log2 fold change: 0.081

## LDLRAP1 (UniProt Q5SW96)
[9]
  log2 fold change: -0.014

## MAML1 (UniProt Q92585)
[10]
  log2 fold change: -0.051
[7]
  log2 fold change: 0.062
[9]
  log2 fold change: 0.644 (active)
[1]
  log2 fold change: -0.179
[4]
  log2 fold change: -0.327

## MAP4K4 isoform 3 (UniProt O95819)
[5]
  log2 fold change: -0.054
[8]
  log2 fold change: -0.002
[9]
  log2 fold change: -0.051
[1]
  log2 fold change: -0.067
[2]
  log2 fold change: -0.004
[6]
  log2 fold change: -0.037
[3]
  log2 fold change: 0.026
[4]
  log2 fold change: 0.018

## LAPTM4B (UniProt Q86VI4)
UniProt Q86VI4, sequence (Q86VI4 whole entry, looked up): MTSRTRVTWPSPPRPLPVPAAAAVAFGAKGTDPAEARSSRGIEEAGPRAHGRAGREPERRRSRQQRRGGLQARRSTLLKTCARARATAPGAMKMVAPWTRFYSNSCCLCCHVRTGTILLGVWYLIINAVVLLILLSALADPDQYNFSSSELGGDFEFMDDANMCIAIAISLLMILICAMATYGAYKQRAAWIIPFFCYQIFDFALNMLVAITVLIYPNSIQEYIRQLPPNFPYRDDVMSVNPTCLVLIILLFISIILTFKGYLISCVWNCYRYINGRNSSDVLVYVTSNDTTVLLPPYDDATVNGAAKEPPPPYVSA
[10]
  log2 fold change: -0.194
[9]
  log2 fold change: 0.007
[2]
  log2 fold change: 0
[3]
  log2 fold change: 0.009

## MAP4K4 isoform 6 (UniProt O95819)
[5]
  log2 fold change: -0.108
[8]
  log2 fold change: -0.016
[1]
  log2 fold change: -0.012
[2]
  log2 fold change: 0.067
[6]
  log2 fold change: -0.186
[3]
  log2 fold change: 0.049
[4]
  log2 fold change: -0.036

## LMNA isoform 2 (UniProt P02545)
[8]
  log2 fold change: 0.052

## MCOLN3 (UniProt Q8TDD5)
UniProt Q8TDD5, sequence (Q8TDD5 whole entry, looked up): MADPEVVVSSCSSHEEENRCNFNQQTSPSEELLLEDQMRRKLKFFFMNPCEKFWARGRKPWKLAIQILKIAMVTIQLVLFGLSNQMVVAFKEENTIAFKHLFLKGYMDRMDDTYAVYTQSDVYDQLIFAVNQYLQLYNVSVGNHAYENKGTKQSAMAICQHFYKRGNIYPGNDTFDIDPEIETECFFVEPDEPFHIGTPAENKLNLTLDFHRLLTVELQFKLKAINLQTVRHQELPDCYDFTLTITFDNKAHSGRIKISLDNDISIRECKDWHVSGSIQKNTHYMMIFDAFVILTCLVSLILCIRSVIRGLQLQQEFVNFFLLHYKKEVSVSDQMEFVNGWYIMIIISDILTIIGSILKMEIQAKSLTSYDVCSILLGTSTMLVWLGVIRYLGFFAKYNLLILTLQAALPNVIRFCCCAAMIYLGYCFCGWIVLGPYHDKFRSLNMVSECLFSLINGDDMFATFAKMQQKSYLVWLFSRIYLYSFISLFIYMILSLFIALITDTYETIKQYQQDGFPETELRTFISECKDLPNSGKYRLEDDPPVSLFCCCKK
[8]
  log2 fold change: -0.001
[9]
  log2 fold change: -0.141
[2]
  log2 fold change: -0.275
[3]
  log2 fold change: -0.026

## MAP2K5 (UniProt Q13163)
UniProt Q13163, sequence (Q13163 whole entry, looked up): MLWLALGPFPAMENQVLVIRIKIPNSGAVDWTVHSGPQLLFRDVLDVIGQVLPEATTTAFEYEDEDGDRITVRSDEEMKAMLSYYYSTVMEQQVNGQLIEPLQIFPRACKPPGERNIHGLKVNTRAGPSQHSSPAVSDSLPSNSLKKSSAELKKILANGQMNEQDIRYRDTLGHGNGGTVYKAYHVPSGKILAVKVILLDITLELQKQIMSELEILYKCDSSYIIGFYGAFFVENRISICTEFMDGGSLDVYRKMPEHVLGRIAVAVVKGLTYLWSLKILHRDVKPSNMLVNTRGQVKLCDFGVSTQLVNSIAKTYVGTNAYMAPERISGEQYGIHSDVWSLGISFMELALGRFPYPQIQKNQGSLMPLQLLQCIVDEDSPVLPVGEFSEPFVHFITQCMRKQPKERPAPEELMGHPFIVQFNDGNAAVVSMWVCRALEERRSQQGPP
[5]
  log2 fold change: 0.445
[7]
  log2 fold change: -0.008
[6]
  log2 fold change: 0.004

## MBLAC1 (UniProt A4D2B0)
UniProt A4D2B0, sequence (A4D2B0 whole entry, looked up): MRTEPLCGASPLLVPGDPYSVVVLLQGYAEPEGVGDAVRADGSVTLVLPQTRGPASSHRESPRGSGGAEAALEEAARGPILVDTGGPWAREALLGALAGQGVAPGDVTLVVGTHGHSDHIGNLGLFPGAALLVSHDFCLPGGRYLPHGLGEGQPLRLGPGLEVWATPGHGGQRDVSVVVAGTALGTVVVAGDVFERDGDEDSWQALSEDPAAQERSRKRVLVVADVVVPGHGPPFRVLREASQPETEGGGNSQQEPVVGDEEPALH
[5]
  log2 fold change: 0.164
[7]
  log2 fold change: 0.002
[9]
  log2 fold change: 0.049
[1]
  log2 fold change: 0.003
[2]
  log2 fold change: 0.023
[6]
  log2 fold change: -0.005
[3]
  log2 fold change: 0.035
[4]
  log2 fold change: -0.02

## LSR (UniProt M0QZL9)
[10]
  log2 fold change: 0.042
[1]
  log2 fold change: 0.065
[4]
  log2 fold change: -0.249
